Assay outcomes from PubChem.
This is a sample that favours compounds with a hit; in the whole collection about 1.3% have one here.
TRPV1 PAM = enhances activation of the human vanilloid receptor TRPV1; AID 540277; TRPV1-expressing cells, Fluo-8 calcium influx, capsaicin EC20 potentiation; potentiation, % at 8.33 µM; Q8NER1; actives 0.02% (n = 320,000); in the data active means potentiation above about 80%; inconclusive means between about 30% and that limit; further: 0% is about no effect
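TRPV1-expressing cells were cultured overnight at 35.5C and loaded with Fluo-8 calcium dye for 40 to 90 min at room temperature. After a 10 s baseline, compound was added and calcium influx was read kinetically for 3 min (ex 480/em 520 nm).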
KCNH2 WT inh = inhibitors of human wildtype KCNH2 potassium channel. activity change, % at 1.84 µM. U2OS, BacMam KCNH2, thallium flux FluxOr; hits give low values. actives 0.37% (n = 340,000). AID 720551;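 active means maximum activity change below -70%; inconclusive means maximum activity change between -70% and -50%; inactive means maximum activity change above -50%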; further: on the % scale 0 is the no-effect control and ±100 the full control effect
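U2OS cells were transduced with wild-type KCNH2 virus (2.03 x 10^8 / mL) for 4 h at room temperature, then cultured overnight at 37 C. Thallium flux was read with FluxOr dye. Rate constants were normalized to DMSO controls.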
TRPV1 agonist = activates the human vanilloid receptor TRPV1; TRPV1-expressing cells, Fluo-8 calcium influx, agonist mode; actives 0.19% (n = 320,000); activation, % at 8.33 µM; AID 540275; in the data active means activation above about 80%; inconclusive means between about 30% and that limit; further: 0% is about no effect
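TRPV1-expressing cells were cultured overnight at 35.5C and loaded with Fluo-8 calcium dye for 40 to 90 min at room temperature. After a 10 s baseline, compound was added and calcium influx was read kinetically for 3 min (ex 480/em 520 nm).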
KCNH2 3.1 block = blocks the human KCNH2 3.1 channel isoform. U2OS KCNH2 3.1, thallium flux FluxOr; hits give low values. actives 0.95% (n = 340,000). AID 720553. activity change, % (tested at about 1.8 µM);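 active means maximum activity change below -70%; inconclusive means maximum activity change from -70% to -50%; inactive means maximum activity change above -50%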;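 further: thallium influx rate constant from kinetic fluorescence after stimulation buffer; on the % scale 0 is the no-effect control and ±100 the full control effect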
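Virally transduced U2OS (3.1 isoform, 4 h infection in dark at RT) → overnight 37 C → FluxOr + Red40 in HBSS/HEPES, 45 min → stimulation buffer, 2 min kinetic read → rate constant vs DMSO controls.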
Starred values were filed as active, the others as inactive; ? = inconclusive; / = no result shown; ! = not active in a repeat.

SMILES	TRPV1 PAM	KCNH2 WT inh	TRPV1 agonist	KCNH2 3.1 block
Cn1c(SCC(=O)N2CC(=O)Nc3ccccc32)nnc1C(F)(F)F	-17.2	-12.5	-0.3	-17.2
COc1ccccc1OCC(O)Cn1c(=N)n(Cc2ccccc2)c2ccccc21 (stereo unspecified)	15.3	9.7	3.1	-89.1*
Cc1nnc2c3ccccc3c(-c3ccc(O)cc3)nn12	-1.0	-12.0	-2.2	1.9
Cc1ccc(N/C(N)=N/c2nc3c(c(=O)[nH]2)CCCC3)c(C)c1	-6.9	-29.3	3.1	-6.7
Cc1ccc(C(=O)NCc2ccc(N3CCN(C(=O)OC(C)(C)C)CC3)cc2)cc1	0.6	4.3	5.9	-117.1*
Cc1cc(Cl)cc(C)c1OCC(=O)NC1CCCCCC1	/	9.6	/	-13.4
COc1cc(NC2c3ccccc3C(=O)N2Cc2ccc3c(c2)OCO3)cc(OC)c1 (stereo unspecified)	-5.6	-8.3	?	?
Cc1cc2c(NC(=O)Nc3ccc(C(C)(C)C)cc3)cccc2nn1	-5.9	-1.9	113.7*	5.5
CCCCCc1cc(=O)oc2c(C(CCN3CCCCC3)c3ccc4c(c3)OCO4)c(OC)cc(OC)c12 (stereo unspecified)	16.5	-79.7*	-0.2	-42.5
CC(C)c1ccc(O)c(C(=O)c2cnn(-c3ccccc3)c2)c1	/	-3.2	/	-9.6
Cc1nnc2c3ccccc3c(-c3cccs3)nn12	-5.3	-4.2	7.5	-85.1*
COc1cccc(Nc2nc(CN3CCOCC3)nc3sc4c(c23)CCCC4)c1	-21.7	-134.5*	?	-6.5
COc1ccc(C)cc1-n1nnnc1SCC1CCCO1 (stereo unspecified)	-18.9	-107.3*	6.8	2.0
O=C(CCC(=O)c1ccc(F)cc1)Nc1cccnc1	1.0	4.2	3.1	-0.9
O=C(Nc1nc(-c2ccccc2)cs1)c1ccc(Br)o1	-9.8	-2.6	88.2*	-38.4
CCOc1ccc(NC(=O)CSc2nnnn2C2CCCC2)cc1	14.8	-142.1*	0.7	-198.6*
Cc1oc(-c2ccc(Cl)cc2)nc1CN1CCC(C(=O)NCc2cccs2)CC1	2.5	13.4	3.7	-46.5
O=C(NCCc1ccc(F)cc1)c1ccc(Cl)c(S(=O)(=O)N2CCOCC2)c1	-8.2	-1.1	?	-13.9
CCCCCCCNC(=O)C1(CC2CC(c3cccc(Br)c3)=NO2)CCN(C(=O)C2(C)CC2)CC1 (stereo unspecified)	-29.5	3.8	-0.5	-16.4
O=C(NC1CCN(Cc2ccc3ccccc3c2)CC1)c1ccccc1	-6.3	0.7	3.6	-79.3*
CC1CCN(CC(=O)Nc2ccc3c(c2)OCO3)CC1	-3.3	-2.7	9.7	4.9
COC(=O)CSc1nnc(-c2ccncc2)n1N	-5.3	5.6	1.8	2.5
CCn1c(O)c(/C=C/C=C/C=Nc2ccccc2)sc1=S	-0.7	-225.9*	2.4	-183.8*
Oc1ccc(Br)cc1C1C=C(c2ccc3c(c2)OCO3)NC(c2ccc(F)c(Br)c2)N1 (stereo unspecified)	14.9	/	10.6	/
NCCCn1c(C(=O)c2cc(Cl)c(N)c(Cl)c2)c2ccc(C(F)(F)F)cc2[n+]1[O-]	-55.1	10.4	5.8	-124.7*
SMILES	TRPV1 PAM	KCNH2 WT inh	TRPV1 agonist	KCNH2 3.1 block
COc1ccc(N2CC(C(=O)N3CCN(Cc4ccc5c(c4)OCO5)CC3)CC2=O)cc1 (stereo unspecified)	-11.3	0.7	14.5	-3.3
CC(=O)Nc1c(F)cc(Br)cc1F	0.6	1.6	2.8	-94.8*
CCc1ccc(-c2nc(CN3CCC(C(=O)NCCN(CC)c4ccccc4)CC3)c(C)o2)cc1	8.5	-31.7	-0.5	-112.4*
Cc1cc(C)n(-c2nc(-c3ccc(Cl)c(Cl)c3)cs2)n1	-2.4	-124.9*	2.2	-45.9
COc1ccc(N(C(=O)c2snc(C(N)=O)c2N)C(C(=O)NCC2CCCO2)c2ccc(C)o2)cc1OC (stereo unspecified)	9.2	-0.3	-2.1	0.5
Cc1ccccc1NS(=O)(=O)c1ccc(C(=O)N2CCCC(C(F)(F)F)C2)cc1 (stereo unspecified)	-5.6	4.0	7.9	-8.1
CSc1ncnc2c1ncn2CCCNCCCN1CCCC1=O	/	-0.6	/	9.2
CN(C)c1cc(-c2ccc(Cl)cc2)oc(=O)c1Cl	-4.6	6.7	?	-2.0
CCCCCn1c(=N)n(CC(O)COc2ccccc2OC)c2ccccc21 (stereo unspecified)	1.7	-84.5*	15.3	-107.4*!
COc1ccc(C(=O)C2CCCN(Cc3cn[nH]c3-c3ccc(F)cc3)C2)cc1OC (stereo unspecified)	9.8	25.1	0.7	-22.9
CC(=O)NCC1CCCN(C(=O)c2oc3c(F)cccc3c2C)C1 (stereo unspecified)	-20.0	-16.3	2.4	-125.6*
CCCCN(Cc1ccco1)S(=O)(=O)c1csc(C(N)=O)c1	0.1	-159.1*	4.2	-182.1*
O=C(NCCc1ccc(Cl)cc1)c1cccs1	-12.9	-2.0	81.5*	-10.5
Cc1nc2cc(-c3cccc(F)c3)nn2c(N2CCN(C(=O)c3ccco3)CC2)c1C	-20.1	6.5	81.2*	-16.8
COC(=O)C1Cc2c([nH]c3ccccc23)CN1C(C)=O (stereo unspecified)	-12.4	-0.7	-2.5	-9.0
O=[N+]([O-])c1ccc(N(CC(O)CN2CCCCC2)S(=O)(=O)c2ccccc2)cc1 (stereo unspecified)	0.3	-43.8	-0.3	-75.8*
COc1ccc(C2C=C(C)Nc3nc4ccccc4n32)cc1 (stereo unspecified)	-18.7	-7.0	26.3	-0.2
CCc1c(C)nc(SC/C=C/c2ccccc2)[nH]c1=O	5.4	-2.8	7.4	-119.7*
O=C(CS(=O)(=O)Cc1ccccc1)NCCc1ccc(F)cc1	0.4	2.5	1.0	-78.4*
O=C(CCSCc1ccccc1F)NCc1ccc(F)cc1	5.9	-4.4	82.1*	2.1
Fc1ccc(Cn2nnc(-c3ccc(Cl)cc3)n2)cc1	-4.2	-9.0	?	2.8
Cc1ccc2c(c1)N(CC(=O)NC1CCC(C)CC1)C(=O)c1cccnc1O2 (stereo unspecified)	-2.3	-9.3	5.4	-1.0
COc1ccccc1NC(=O)[C@@H]1CCCN1S(=O)(=O)c1ccc(Cl)cc1	/	29.8	/	12.9
O=C(NC(Cc1ccccc1)C(=O)O)NC12CC3CC(CC(C3)C1)C2 (stereo unspecified)	8.9	10.0	-1.5	14.2
Cc1nn(-c2nc3ccccc3[nH]2)c(=O)c2ccccc12	-6.5	-8.5	8.1	2.2
Cc1cc(C)c(O)c(-c2n[nH]c3c2C(c2cccc(O)c2)N(Cc2ccco2)C3=O)c1 (stereo unspecified)	/	-91.1*	/	-0.3
